# The whole screen tested about 1,300 compounds, of which about 380 (29%) were called active. About 37% were inconclusive and are not listed. This is one part of the list. A number with no mark means an inactive call. Calls follow the shape of the dose curve; as a rule, active = well fitted inhibition curve with a large enough effect; inconclusive = small, poorly fitted or top-dose-only effect; inactive = flat fitted curve, though single readings scatter.
# Biological target: Thyrotropin receptor (Homo sapiens) (UniProt P16473)
# Assay: qHTS for antagonists of the Thyroid Stimulation Hormone Receptor: Hit Validation in Primary Screen; also: nearly all actives have a fitted effect of over 80% in size;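 as to activity change, negative = inhibition: cells stimulated with TSH at EC80 of 4 nM during compound exposure; cAMP by competitive HTRF where cellular cAMP lowers the 665 nm FRET signal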
# Conditions: TSHR-expressing cells, cAMP antagonist mode; series mostly up to 58 µM; activity change, negative = inhibition: at the top concentration
# Excerpt: The thyroid-stimulating hormone receptor (TSHR) is a member of the 7 trans-membrane-spanning receptor (7TMR) family of cell surface receptors. TSHR-mediated hyperthyroidism is important in thyroid pathology. The development of small molecule antagonists of TSHR may lead to therapeutic approaches for TSHR-mediated hyperthyroidism caused by constitutively activating mutations or stimulating auto-antibodies associated with Graves' disease. Graves' disease is the leading cause of hyperthyroidism and is caused by autoantibodies that stimulate TSHR (TsAbs) causing thyroid growth and unregulated overproduction of thyroid hormones and existing treatments have liabilities (agranulocytosis). In addition, TSHRs are known to be expressed in multiple extrathyroidal tissues including bone, brain, kidney, testis, fat and cells of the immune system but the role of the TSHR in these tissues is not clear. Therefore, TSHR antagonists/inverse agonists could be used as probes of extrathyroidal TSHR function. Finally, TSHR inverse agonists, which are a subclass of antagonists that inhibit agonist-independent (or basal or constitutive) TSHR signaling, could be used to inhibit TSH-independent signaling in patients with recurrent or metastatic thyroid cancer who are receiving thyroid hormone to suppress TSH.
# In collaboration between scientist from the NCGC and the NIDDK, a miniaturized HTRF high-throughput screen was developed. It's a cell based assay, where an anti cAMP antibody contains a fluorescent cryptate tag (excitation 337 nm; emission 620 nm) and the acceptor is cAMP-d2 (excitation 620 nm; emission 665 nm). When antibody and cAMP-d2 interact and are excited by a 337 nm light, a FRET occurs resulting in emission at 665 nm. The assay is competition between cAMP-d2 and cAMP (from the cell lysate). The homogeneous protocol allows for one step dispense after stimulation that is automation friendly. This is a hit validation assay using the primary screen format.
# NIH Chemical Genomics Center [NCGC]
# NIH Molecular Libraries Probe Centers Network [MLPCN]
# Assay Provider: Marvin Gershengorn, NIDDK
# 1. 3ul of 200 TSHR freshly harvested cells/well are dispensed into a 1536 TC-treated white solid bottom plate.
# 2. Through pintool addition, 23nl of compounds and control in 100% DMSO are added to the plate.
# 3. Then 1ul of EC80 TSH (4nM final) is added to the plate.
# 4. Assay is incubated at 37 deg C for 2 hours.
# 5. 2ul of cAMP antibody diluted 1:20 in lysis buffer is added.
# 6. Immediately following, 2ul of d2 diluted 1:20 in HBSS is added seperately.
# 7. The assay is incubated for 30 minutes at ambient room temperature.
# 8. The result is obtained by using a ViewLux read-out with HTRF settings.
# % is scaled to controls: 0 for no effect and ±100 for the full control effect; potency is read from the fitted curve at half-maximal effect.
# Thyrotropin receptor (Homo sapiens), sequence (P16473 whole entry, looked up): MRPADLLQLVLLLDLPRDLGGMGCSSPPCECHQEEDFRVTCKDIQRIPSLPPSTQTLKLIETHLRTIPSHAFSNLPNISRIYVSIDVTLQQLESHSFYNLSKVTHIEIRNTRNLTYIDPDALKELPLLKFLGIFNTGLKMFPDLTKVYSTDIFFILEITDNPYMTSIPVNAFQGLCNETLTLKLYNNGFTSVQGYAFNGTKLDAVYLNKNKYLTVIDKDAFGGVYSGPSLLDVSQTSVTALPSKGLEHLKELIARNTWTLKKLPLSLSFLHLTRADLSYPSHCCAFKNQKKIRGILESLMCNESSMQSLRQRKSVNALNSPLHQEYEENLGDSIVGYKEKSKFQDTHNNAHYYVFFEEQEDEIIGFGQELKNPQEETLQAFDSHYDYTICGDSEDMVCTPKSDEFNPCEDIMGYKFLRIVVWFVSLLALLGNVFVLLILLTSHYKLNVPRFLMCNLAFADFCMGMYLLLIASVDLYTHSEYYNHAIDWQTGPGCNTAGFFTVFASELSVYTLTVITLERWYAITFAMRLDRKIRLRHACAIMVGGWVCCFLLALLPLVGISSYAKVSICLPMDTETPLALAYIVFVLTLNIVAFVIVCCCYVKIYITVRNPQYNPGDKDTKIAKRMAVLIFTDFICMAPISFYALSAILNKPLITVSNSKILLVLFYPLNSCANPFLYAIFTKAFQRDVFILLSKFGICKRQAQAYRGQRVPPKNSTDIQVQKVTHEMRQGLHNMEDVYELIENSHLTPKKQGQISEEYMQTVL
SMILES,Potency,"activity change, negative = inhibition"
COc1ccc(C(=O)Nc2ccc(Cl)c(S(=O)(=O)Nc3ccccc3OC)c2)cc1,12 µM (active),
O=C(Nc1nc2ccc(F)cc2s1)C1CCN(S(=O)(=O)c2cc([N+](=O)[O-])ccc2Cl)CC1,19 µM (active),
Nc1ncc(Br)cc1S(=O)(=O)Nc1cc(C(F)(F)F)cc(C(F)(F)F)c1,12 µM (active),
COc1ccc(CCNc2ncnc3c2[nH]c2cc(OC)c(OC)cc23)cc1OC,,-12.4%
Cc1ccc(Nc2cc(C)nc3ccc(C)cc23)cc1,,-5.56%
CCCn1c(=O)c2[nH]c(C3CCCC3)nc2n(CCC)c1=O,,-2.13%
CCNC(=O)c1ccccc1NC(=O)C1CC(=O)N(C(C)C)C1 (stereo unspecified),,-3.43%
COc1cc(C(=O)N/N=C/c2cn(Cc3ccccc3)c3ccccc23)ccc1O,,-12%
COc1cccc(CN(C)C(=O)c2ccc(OCC(=O)Nc3cccc(C(F)(F)F)c3)c(OC)c2)c1,23.9 µM (active),
CCc1nnc(NS(=O)(=O)c2ccc(NC(=O)COc3ccc4ccccc4c3)cc2)s1,,-8.82%
Cc1ccc(C2(c3ccc(C)cc3)CC2C(=O)Nc2ccc([N+](=O)[O-])cc2O)cc1 (stereo unspecified),19 µM (active),
CCCCNc1c(-c2cccc(-c3ccc(OC)cc3)c2)nc2ccc(C)cn12,37.9 µM (active),
Cc1nn(-c2ccc(N3CCOCC3)nn2)c(C)c1CCC(=O)NCc1ccccc1F,,-2.51%
CCN(CC)S(=O)(=O)c1cccc(NC(=O)CCSc2ccc(Cl)cc2)c1,30.1 µM (active),
Cc1cccc(OCc2nnc(SCC(=O)N3c4ccccc4CCc4ccccc43)o2)c1,,-4.87%
C=CCSc1nsc(NC(=O)Nc2ccc(F)cc2)n1,7.57 µM (active),
COC(=O)CN(c1ccc(C)cc1)S(=O)(=O)c1ccc2c(c1)n(C)c(=O)c(=O)n2C,,-6.66%
CCCC(=O)Nc1nnc(CCc2ccccc2)s1,,-2.28%
CCN(C(=O)CSc1nnc(CNc2cccc(OC)c2)n1C1CCCCC1)C1CCS(=O)(=O)C1 (stereo unspecified),,-3.31%
COc1ccc(-c2cc3c(=O)n(CC(=O)NCc4cccnc4)nc(C)n3n2)cc1,,-5.13%
O=C1CSc2nc3ccccc3n21,,-1.58%
Clc1c(CSc2nc3ccccc3o2)nc2ccccn12,23.9 µM (active),
COC(=O)c1sc(NC(=O)C(C)C)c(C(=O)OC)c1C,,-4.29%
Cc1[nH]n(C)c(=O)c1C(=O)c1c(-c2c(Cl)cccc2Cl)noc1C,,-5.39%

SMILES,Potency,"activity change, negative = inhibition"
CCOCCCNC(=O)C(NC(=O)c1ccc(=O)[nH]c1)c1ccc(Cl)cc1 (stereo unspecified),,-2.3%
O=[N+]([O-])c1ccc(NC(=S)NCCc2ccc(F)cc2)cc1,9.53 µM (active),
COc1ccc(-c2cc(C3CCN(c4cc(Cl)nc(N)n4)CC3)[nH]n2)cc1,37.9 µM (active),
CCOc1cc(N2CCOCC2)c(OCC)cc1NC(=O)c1cccc(S(=O)(=O)N2CCOCC2)c1,9.53 µM (active),
COC(=O)c1sc(-c2ccc(C(C)(C)C)cc2)cc1NC(=O)/C=C/C(=O)O,26.9 µM (active),
COC(CNC(=O)c1ccc(Cn2c(=S)[nH]c3cc4c(cc3c2=O)OCO4)cc1)OC,,-5.19%
CN(C)c1ccc(NC(=O)Oc2ccccc2)cc1,,-7.4%
CCC1CCCCN1S(=O)(=O)c1ccc(NC(=O)c2nc(S(C)(=O)=O)ncc2Cl)cc1 (stereo unspecified),9.53 µM (active),
COc1ccc(CCNC(=O)c2cccc3c2C(=O)N(C2CCCCC2)C3)cc1OC,,-8.96%
CS(=O)(=O)N(Cc1ccccc1)c1ccc(C(=O)N2CCN(c3cccc(Cl)c3)CC2)cc1,,-7.49%
Cc1nc(SCC(=O)N2CCN(c3ccccc3)CC2)n[nH]1,,-6.86%
O=C(c1cccc(Cl)c1)N1CCN(Cc2ccc3c(c2)OCO3)CC1,,-6.83%
CC1=C(C(=O)N2CCCC(N3CCN(c4ccccc4C)CC3)C2)OCCO1 (stereo unspecified),,-5.88%
CC[n+]1ccc(/C=C/c2ccc(N(C)C)cc2)c2ccccc21,26.9 µM (active),
O=C(/C=C/c1cccc(Cl)c1)c1ccc([N+](=O)[O-])o1,26.9 µM (active),
O=C(Nc1nnc(S(=O)(=O)N2CCCC2)s1)c1ccccc1F,,-9.65%
COc1ccc(-n2nc(C(=O)NCC(=O)Nc3cc(OC)c(OC)c(OC)c3)c3ccccc3c2=O)cc1OC,,-8.07%
NS(=O)(=O)c1ccc(CNC(=O)CCS(=O)(=O)Cc2ccccc2)cc1,,-1.15%
CC(=O)Nc1ccc(S(=O)(=O)Nc2c(NC3CCCCC3)c3ccccc3oc2=O)cc1,,0.576%
O=[N+]([O-])c1cc(Br)c(O)c(/C=N/Nc2nnnn2-c2cccc3ccccc23)c1,7.57 µM (active),
CN(Cc1ccco1)S(=O)(=O)c1csc(C(N)=O)c1,,-3.34%
COC(=O)[C@H]1[C@H]2C[C@@H]3c4[nH]c5cc(OC)ccc5c4CCN3C[C@H]2C[C@@H](OC(=O)/C=C/c2cc(OC)c(OC)c(OC)c2)[C@@H]1OC,,-11.4%
O=S(=O)(Nc1ccc2cn[nH]c2c1)c1cc(Br)ccc1Br,21.3 µM (active),
CCOc1ccc(C2NC(=O)c3ccccc3O2)cc1OC (stereo unspecified),,-2.79%

SMILES,Potency,"activity change, negative = inhibition"
Cc1cc(C)cc(OC(C)C(=O)NCCCn2ccnc2)c1 (stereo unspecified),,-1.84%
COc1ccc(C(=O)NC2CCCc3c2cnn3-c2cccc(C)c2C)c(OC)n1 (stereo unspecified),21.3 µM (active),
COc1ccc(N2CCN(c3ncnc4sc(C(=O)NCC5CCCO5)c(C)c34)CC2)cc1 (stereo unspecified),,-1.12%
CCc1ccc(-c2nnn(CCC(=O)OC)n2)cc1,,-0.749%
CCCCn1c(-c2csc3c2CCCC3)n[nH]c1=S,30.1 µM (active),
COC(=O)c1ccc(NC(=O)Nc2ccc(F)c(Cl)c2)cc1,19 µM (active),
Cn1c(N=Nc2ccc(N3CCOCC3)cc2)[n+](C)c2ccccc21,12 µM (active),
Cc1ccc(NC(=O)c2ccccc2NS(=O)(=O)c2ccc(F)cc2)cc1S(=O)(=O)N1CCCCC1,3.79 µM (active),
CCn1nc(C)c(NC(=O)/C=C/c2ccc(OC)c(COc3ccc(Br)cc3)c2)c1C,,-15.9%
Cc1ccc(NC(=S)c2nc3ccccc3s2)cc1,,-10.7%
O=C1NC(=S)S/C1=C\c1cc2ccccc2nc1N1CCCCC1,13.5 µM (active),
O=c1[nH]c(C2CCN(S(=O)(=O)c3cccc(Cl)c3)CC2)nc2c1nnn2Cc1ccccc1,,-3.4%
CC(NC(=O)c1cc(=O)[nH]c2ccccc12)c1ccc(F)cc1F (stereo unspecified),,-4.26%
COc1cc(NS(=O)(=O)c2ccc(C)cc2C)cc(OC)c1OC,37.9 µM (active),
Cc1ccc(S(=O)(=O)Nc2ccc(N=Nc3ccc(O)cc3)cc2)cc1,30.1 µM (active),
COc1ccc(CCNC(=O)c2ccc(Cl)c(S(=O)(=O)N3CCCCCC3)c2)cc1,16.9 µM (active),
O=C(Nc1ccc(N2CCN(C(=O)c3ccccc3)CC2)cc1)c1cc2ccccc2o1,23.9 µM (active),
O=C(Cn1ncc(Cl)c(Cl)c1=O)N1CCN(S(=O)(=O)c2ccc3ccccc3c2)CC1,9.53 µM (active),
CN(C)c1ccc(NC(=O)C2C3C=CC(C3)C2C(=O)O)cc1 (stereo unspecified),,-8.9%
CC(=O)N1CCc2cc(Br)cc(S(=O)(=O)N3CCC(C(=O)O)CC3)c21,,-11.2%
c1ccc2c(CSc3ncnc4nc[nH]c34)cccc2c1,30.1 µM (active),
CCN(c1ccccc1)S(=O)(=O)c1ccc(NC(=O)c2nc(S(C)(=O)=O)ncc2Cl)cc1,26.9 µM (active),
Cc1ccc(NC(=O)Cn2ncc3c([nH]c4ccccc43)c2=O)cc1Cl,,-8.04%
CC1Cc2ccccc2N1C(=O)COC(=O)/C=C/c1cccc(F)c1 (stereo unspecified),30.1 µM (active),

SMILES,Potency,"activity change, negative = inhibition"
COCCNC(=O)CN1C(=O)c2cccc3cccc1c23,,-3.72%
O=C(N=C1SC2CS(=O)(=O)CC2N1c1ccc(F)cc1)C1CC1 (stereo unspecified),,-2.68%
CCc1ccccc1NC(=O)C1CCCN(S(=O)(=O)c2ccc3c(c2)CC(C)N3C(C)=O)C1 (stereo unspecified),,-5.5%
Cc1cc2c(NCCc3ccccc3)ncnc2s1,23.9 µM (active),
O=C(Nc1nc(-c2ccccc2)cs1)c1ccccc1NS(=O)(=O)c1ccc(F)cc1,3.38 µM (active),
CCOC(=O)c1c(NC(=O)/C=C/C(=O)O)sc(C)c1-c1ccc(C)c(C)c1,23.9 µM (active),
CCN1C(=NCc2ccc(OC)cc2)N[C@@H](CCc2ccccc2)[C@H](C(=O)NCc2ccc(OC)cc2)[C@H]1C,,-6.54%
O=C(Nc1ccc(Cl)c(S(=O)(=O)N2CCOCC2)c1)c1ccc(OCC2CCCO2)cc1 (stereo unspecified),15.1 µM (active),
O=C(COc1ccc(Cl)cc1)Nc1nc(-c2cccs2)cs1,23.9 µM (active),
N#Cc1ccc(NC(=O)Nc2ccc(Cl)cc2)cc1,7.57 µM (active),
Cc1ccccc1-n1sc2cc(F)ccc2c1=O,19 µM (active),
COc1ccc(CCNC2=C(Cl)C(=O)N(CCc3ccccc3)C2=O)cc1OC,26.9 µM (active),
O=C(Nc1ccc(S(=O)(=O)N2CCCCC2)cc1)c1ccc(CN2CCOCC2)cc1,23.9 µM (active),
O=C(Nc1ccc([N+](=O)[O-])cc1Cl)c1cc(Cl)ccc1O,0.338 µM (active),
O=C(NCCc1ccccc1)c1cc2ccccc2oc1=O,,-2.82%
Cc1nn(S(=O)(=O)c2ccc(F)cc2)c(C)c1S(=O)(=O)N1CCOCC1,,-8.56%
O=C(c1ccc2c(c1)OCO2)N1CCN(S(=O)(=O)c2ccc(Cl)cc2)CC1,,-1.21%
NC(=O)CSc1oc(-c2ccco2)nc1S(=O)(=O)c1ccccc1,,-12.3%
CCc1nn(CC(=O)N2CCCCCC2)c(=O)c2cc3ccccc3n12,,-6.57%
COC(=O)c1ccc(C2C(Oc3ccccc3C)C(=O)N2CCc2ccc(OC)c(OC)c2)cc1 (stereo unspecified),,-6.94%
COc1cc(C(C(=O)NCc2ccccc2)N(C(=O)c2snc(C(N)=O)c2N)C2CCCC2)cc(OC)c1OC (stereo unspecified),,-6.63%
Cc1cc(C)n2nc(SCC(=O)Nc3ccccc3C)nc2n1,,0.49%
CC(=O)N(C1=C(Cl)C(=O)c2ccccc2C1=O)C1CCCCC1,30.1 µM (active),
CC(C)Oc1ccc(C(=O)Nc2ccc(Cl)c(S(=O)(=O)Nc3ccc(Cl)cc3)c2)cc1,21.3 µM (active),

# Source: PubChem BioAssay AID602292 (National Center for Advancing Translational Sciences (NCATS), 2012)
